Screen size: about 5,500 compounds; about 2,000 (36%) were called active. Inconclusive results (about 18%) are left out. Rule as the data show it: active = normalized growth mostly below about 0.91 (no sharp cut-off); inconclusive = no clear call, values can overlap the other calls; inactive = mostly above about 0.92. The list shows a part of the results.
Experiment: chemical genetic growth profiling, strain panel (AID 1159580);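 also: tested at 20 µM; growth read once vehicle control cultures reached saturation at 30 °C; 1 = growth at the plate median or of vehicle wells; lower values mean less growth of the strain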
Details: growth OD
[1] = S. cerevisiae deletion strains, locus YBL105C, strain PKC1, stronger effect = lower value
[2] = S. cerevisiae deletion strains, locus YBR135W, strain CKS1, stronger effect = lower value
[3] = S. cerevisiae deletion strains, locus YBR136W, strain MEC1, stronger effect = lower value
[4] = S. cerevisiae deletion strains, locus YBR160W, strain CDC28, stronger effect = lower value
[5] = S. cerevisiae deletion strains, locus YDL017W, strain CDC7, stronger effect = lower value
[6] = S. cerevisiae deletion strains, locus YDL028C, strain MPS1, stronger effect = lower value
[7] = S. cerevisiae deletion strains, locus YDL108W, strain KIN28, stronger effect = lower value
[8] = S. cerevisiae deletion strains, locus YDL214C, strain PRR2, stronger effect = lower value
[9] = S. cerevisiae deletion strains, locus YDR052C, strain DBF4, stronger effect = lower value
[10] = S. cerevisiae deletion strains, locus YDR226W, strain ADK1, stronger effect = lower value
[11] = S. cerevisiae deletion strains, locus YDR477W, strain SNF1, stronger effect = lower value
[12] = S. cerevisiae deletion strains, locus YER123W, strain YCK3, stronger effect = lower value
[13] = S. cerevisiae deletion strains, locus YER133W, strain GLC7, stronger effect = lower value
[14] = S. cerevisiae deletion strains, locus YFR003C, strain YPI1, stronger effect = lower value
[15] = S. cerevisiae deletion strains, locus YFR019W, strain FAB1, stronger effect = lower value
[16] = S. cerevisiae deletion strains, locus YFR028C, strain CDC14, stronger effect = lower value
[17] = S. cerevisiae deletion strains, locus YGR040W, strain KSS1, stronger effect = lower value
[18] = S. cerevisiae deletion strains, locus YGR052W, strain FMP48, stronger effect = lower value
[19] = S. cerevisiae deletion strains, locus YGR092W, strain DBF2, stronger effect = lower value
[20] = S. cerevisiae deletion strains, locus YHR030C, strain SLT2, stronger effect = lower value
[21] = S. cerevisiae deletion strains, locus YHR079C, strain IRE1, stronger effect = lower value
[22] = S. cerevisiae deletion strains, locus YHR082C, strain KSP1, stronger effect = lower value
[23] = S. cerevisiae deletion strains, locus YHR205W, strain SCH9, stronger effect = lower value
[24] = S. cerevisiae deletion strains, locus YIL147C, strain SLN1, stronger effect = lower value
[25] = S. cerevisiae deletion strains, locus YJL095W, strain BCK1, stronger effect = lower value
[26] = S. cerevisiae deletion strains, locus YJL128C, strain PBS2, stronger effect = lower value
[27] = S. cerevisiae deletion strains, locus YJL157C, strain FAR1, stronger effect = lower value
[28] = S. cerevisiae deletion strains, locus YJR016C, strain ILV3, stronger effect = lower value
[29] = S. cerevisiae deletion strains, locus YJR066W, strain TOR1 (second series), stronger effect = lower value
[30] = S. cerevisiae deletion strains, locus YJR066W, strain TOR1, stronger effect = lower value
[31] = S. cerevisiae deletion strains, locus YKL048C, strain ELM1, stronger effect = lower value
[32] = S. cerevisiae deletion strains, locus YKL067W, strain YNK1, stronger effect = lower value
[33] = S. cerevisiae deletion strains, locus YKL101W, strain HSL1, stronger effect = lower value
[34] = S. cerevisiae deletion strains, locus YKL203C, strain TOR2, stronger effect = lower value
[35] = S. cerevisiae deletion strains, locus YLR113W, strain HOG1, stronger effect = lower value
[36] = S. cerevisiae deletion strains, locus YLR133W, strain CKI1, stronger effect = lower value
[37] = S. cerevisiae deletion strains, locus YLR403W, strain SFP1, stronger effect = lower value
[38] = S. cerevisiae deletion strains, locus YML070W, strain DAK1, stronger effect = lower value
[39] = S. cerevisiae deletion strains, locus YMR205C, strain PFK2 (second series), stronger effect = lower value
[40] = S. cerevisiae deletion strains, locus YNL006W, strain LST8, stronger effect = lower value
[41] = S. cerevisiae deletion strains, locus YNL020C, strain ARK1, stronger effect = lower value
[42] = S. cerevisiae deletion strains, locus YNL183C, strain NPR1, stronger effect = lower value
[43] = S. cerevisiae deletion strains, locus YNL307C, strain MCK1 (second series), stronger effect = lower value
[44] = S. cerevisiae deletion strains, locus YOL136C, strain PFK27, stronger effect = lower value
[45] = S. cerevisiae deletion strains, locus YOR061W, strain CKA2, stronger effect = lower value
[46] = S. cerevisiae deletion strains, locus YOR119C, strain RIO1, stronger effect = lower value
[47] = S. cerevisiae deletion strains, locus YOR231W, strain MKK1, stronger effect = lower value
[48] = S. cerevisiae deletion strains, locus YPL031C, strain PHO85, stronger effect = lower value
[49] = S. cerevisiae deletion strains, locus YPL153C, strain RAD53, stronger effect = lower value
[50] = S. cerevisiae deletion strains, locus YPL209C, strain IPL1, stronger effect = lower value
[51] = S. cerevisiae deletion strains, locus YPL256C, strain CLN2, stronger effect = lower value
[52] = S. cerevisiae deletion strains, locus YPR106W, strain ISR1, stronger effect = lower value
[53] = S. cerevisiae deletion strains, locus YPR111W, strain DBF20, stronger effect = lower value
[54] = S. cerevisiae deletion strains, locus YDL101C, strain DUN1, stronger effect = lower value
[55] = S. cerevisiae deletion strains, locus YAL013W, strain DEP1, stronger effect = lower value
[56] = S. cerevisiae deletion strains, locus YBR229C, strain ROT2, stronger effect = lower value
[57] = S. cerevisiae deletion strains, locus YCL061C, strain MRC1, stronger effect = lower value
[58] = S. cerevisiae deletion strains, locus YDR150W, strain NUM1, stronger effect = lower value
[59] = S. cerevisiae deletion strains, locus YEL061C, strain CIN8, stronger effect = lower value
[60] = S. cerevisiae deletion strains, locus YGR078C, strain PAC10, stronger effect = lower value
[61] = S. cerevisiae deletion strains, locus YHR087W, strain rtc3, stronger effect = lower value
[62] = S. cerevisiae deletion strains, locus YJL187C, strain SWE1, stronger effect = lower value
[63] = S. cerevisiae deletion strains, locus YJR043C, strain POL32, stronger effect = lower value
[64] = S. cerevisiae deletion strains, locus YJR075W, strain HOC1, stronger effect = lower value
[65] = S. cerevisiae deletion strains, locus YLR039C, strain RIC1, stronger effect = lower value
[66] = S. cerevisiae deletion strains, locus YLR058C, strain SHM2 (second series), stronger effect = lower value
[67] = S. cerevisiae deletion strains, locus YLR085C, strain ARP6, stronger effect = lower value
[68] = S. cerevisiae deletion strains, locus YLR262C, strain YPT6, stronger effect = lower value
[69] = S. cerevisiae deletion strains, locus YML094W, strain GIM5, stronger effect = lower value
[70] = S. cerevisiae deletion strains, locus YMR219W, strain ESC1, stronger effect = lower value
[71] = S. cerevisiae deletion strains, locus YNL128W, strain TEP1, stronger effect = lower value
[72] = S. cerevisiae deletion strains, locus YNL153C, strain GIM3, stronger effect = lower value
[73] = S. cerevisiae deletion strains, locus YNL298W, strain CLA4 (second series), stronger effect = lower value
[74] = S. cerevisiae deletion strains, locus YNL322C, strain KRE1, stronger effect = lower value
[75] = S. cerevisiae deletion strains, locus YNR030W, strain Alg12, stronger effect = lower value
[76] = S. cerevisiae deletion strains, locus YOL006C, strain TOP1, stronger effect = lower value
[77] = S. cerevisiae deletion strains, locus YPL055C, strain LGE1, stronger effect = lower value
[78] = S. cerevisiae deletion strains, locus YPL241C, strain CIN2, stronger effect = lower value
[79] = S. cerevisiae deletion strains, locus YPR135W, strain CTF4, stronger effect = lower value
[80] = S. cerevisiae deletion strains, locus YGR229C, strain SMI1, stronger effect = lower value
[81] = S. cerevisiae deletion strains, locus YMR263W, strain SAP30, stronger effect = lower value
[82] = S. cerevisiae strains, strain wild type, stronger effect = lower value

Measured: normalized growth

N/C(CCSc1ccc(Cl)cc1)=N/OC(=O)Nc1ccc(Cl)cc1
inactive: [1] 0.986 | [2] 0.984 | [3] 0.978 | [4] 0.978 | [5] 0.982 | [6] 0.986 | [7] 0.983 | [9] 0.982 | [10] 0.983 | [14] 0.981 | [16] 0.986 | [24] 0.986 | [26] 0.944 | [28] 0.981 | [50] 0.983 | [52] 0.976 | [53] 0.978
active: [8] 0.336 | [11] 0.273 | [12] 0.0987 | [13] 0.286 | [15] 0.108 | [17] 0.247 | [18] 0.118 | [19] 0.275 | [20] 0.104 | [21] 0.118 | [22] 0.114 | [23] 0.253 | [25] 0.111 | [27] 0.371 | [29] 0.0983 | [30] 0.114 | [31] 0.346 | [32] 0.377 | [33] 0.259 | [34] 0.14 | [35] 0.126 | [36] 0.377 | [37] 0.311 | [38] 0.103 | [39] 0.345 | [40] 0.697 | [41] 0.375 | [42] 0.122 | [43] 0.315 | [44] 0.125 | [45] 0.326 | [46] 0.133 | [47] 0.103 | [48] 0.142 | [49] 0.0978 | S. cerevisiae deletion strains, locus YPL204W, strain HRR25, stronger effect = lower value 0.105 | [51] 0.118

CC(C)c1ccc(COC(=O)Nc2ccc(CSc3ccc(Cl)cc3)o2)cc1
inactive: S. cerevisiae deletion strains, locus YAR019C, strain CDC15, stronger effect = lower value 0.99 | [1] 0.992 | [2] 0.983 | [3] 0.983 | [4] 0.989 | [5] 0.982 | [6] 0.985 | [54] 0.992 | [7] 0.985 | S. cerevisiae deletion strains, locus YDL132W, strain cdc53, stronger effect = lower value 0.982 | [8] 0.934 | [9] 0.993 | S. cerevisiae deletion strains, locus YDR054C, strain cdc34, stronger effect = lower value 0.972 | [10] 0.981 | [11] 0.929 | [12] 0.91 | [13] 0.925 | S. cerevisiae deletion strains, locus YFL009W, strain cdc4, stronger effect = lower value 0.979 | S. cerevisiae deletion strains, locus YFL029C, strain CAK1, stronger effect = lower value 0.983 | [14] 0.983 | [15] 0.935 | [16] 0.988 | [17] 0.923 | [18] 0.952 | [19] 0.921 | [20] 0.871 | [21] 0.886 | [22] 0.963 | [23] 0.82 | [24] 0.983 | [25] 0.855 | [26] 0.954 | [27] 0.907 | [28] 0.98 | [29] 0.9 | [30] 1.01 | [31] 0.953 | [32] 0.938 | [33] 0.953 | S. cerevisiae deletion strains, locus YKL193C, strain SDS22, stronger effect = lower value 0.98 | [34] 0.976 | [35] 0.879 | [36] 0.928 | [37] 0.893 | [38] 0.912 | S. cerevisiae deletion strains, locus YMR001C, strain CDC5, stronger effect = lower value 0.983 | [39] 0.928 | S. cerevisiae deletion strains, locus YMR277W, strain FCP1, stronger effect = lower value 0.982 | [40] 0.988 | [41] 0.919 | S. cerevisiae deletion strains, locus YNL161W, strain CBK1, stronger effect = lower value 0.98 | [42] 0.995 | S. cerevisiae deletion strains, locus YNL207W, strain RIO2, stronger effect = lower value 0.982 | S. cerevisiae deletion strains, locus YNL222W, strain SSU72, stronger effect = lower value 0.987 | [43] 0.933 | S. cerevisiae deletion strains, locus YOL078W, strain AVO1, stronger effect = lower value 0.981 | [44] 0.92 | [45] 0.909 | [46] 0.983 | [47] 0.963 | S. cerevisiae deletion strains, locus YOR329C, strain SCD5, stronger effect = lower value 0.986 | [48] 0.902 | [49] 0.912 | [50] 0.988 | [51] 0.923 | S. cerevisiae deletion strains, locus YPR025C, strain CCL1, stronger effect = lower value 0.989 | [52] 0.983 | [53] 0.983 | S. cerevisiae deletion strains, strain NNK1, stronger effect = lower value 0.987 | S. cerevisiae deletion strains, strain TSCII, stronger effect = lower value 0.986

O=C(CC1NCCN(Cc2ccccc2)C1=O)Nc1ccc(Cl)cc1 (stereo not given)
inactive: [55] 0.993 | [56] 0.995 | [57] 0.981 | [54] 0.968 | [58] 0.993 | [59] 1.01 | [60] 0.99 | [20] 0.955 | [61] 0.97 | [62] 1.01 | [63] 0.971 | [64] 1.02 | [65] 0.988 | [66] 0.998 | [67] 1.01 | [68] 0.994 | [69] 1.01 | [70] 1.01 | [71] 1 | [72] 0.981 | [73] 0.975 | [74] 0.996 | [75] 0.984 | [76] 0.993 | [77] 0.909 | [78] 1 | [79] 0.915

COC(=O)CCCCCCCC(=O)Nc1ccc(Cl)cc1
inactive: [55] 0.999 | [56] 0.997 | [57] 0.998 | [54] 0.984 | [58] 0.896 | [59] 1 | [60] 0.997 | [80] 1.03 | [20] 0.999 | [61] 0.983 | [63] 1.01 | [64] 0.985 | [65] 1.01 | [66] 1.01 | [67] 1.01 | [68] 1.02 | [69] 0.975 | [70] 1.01 | [81] 1.01 | S. cerevisiae deletion strains, locus YMR307W, strain GAS1, stronger effect = lower value 1.06 | [71] 1.02 | [72] 0.997 | [73] 1.01 | [74] 1 | [75] 0.997 | [77] 0.929 | [78] 0.991 | [79] 0.955 | [82] 1.02

O=C(CSc1ccc(Cl)cc1)Nc1ccc(F)cc1
inactive: [54] 0.939 | [59] 0.942 | [62] 1 | S. cerevisiae deletion strains, locus YKL190W, strain CNB1, stronger effect = lower value 0.934 | [65] 0.884 | [67] 0.79 | [68] 0.826 | [69] 0.875 | [81] 0.948 | [71] 0.968 | [72] 0.925 | [76] 0.78 | [82] 0.919
active: [55] 0.909 | [56] 0.908 | [58] 0.803 | [60] 0.888 | [80] 0.924 | [20] 0.679 | [61] 0.888 | [63] 0.916 | [64] 0.823 | [66] 0.909 | [70] 0.916 | [73] 0.808 | [74] 0.923 | [75] 0.807 | [77] 0.782 | [78] 0.849 | [79] 0.608
